The list is not random: actives were taken first. Their share in the collection is about 2.3%.
H9c2 protect = protects H9c2 cardiomyocytes from peroxide injury; H2O2 injury protection, ATPLite, 2 h; hit rate 0.63% among 360,000; protection from H2O2 cell death, % at 20 µM; AID 588492;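 active means compounds giving at least 50% protection of heart cells from peroxide-induced death in the single-dose screen, raw or plate-pattern-corrected value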;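 further: 0% = DMSO wells with peroxide and 100% = DMSO wells without peroxide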
FAS-TE inh = blocks the thioesterase domain of human fatty acid synthase. hit rate 0.67% among 360,000. inhibition, % at 15 µM. AID 602261. recombinant FAS-TE, OMFH fluorogenic substrate, fluorescence endpoint;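 active means compounds whose normalised, plate-corrected inhibition of enzyme fluorescence in the single-dose primary screen is 50% or more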;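 further: 0% = DMSO with enzyme and 100% = substrate without enzyme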
TAG inh = inhibitors of triacylglycerol accumulation | AID 651582 | hit rate 0.66% among 230,000 | inhibition, % at 12.5 µM | H9c2 cells, Nile Red lipid (TAG) fluorescence; cells loaded with 200 µM oleic acid;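 active means pattern-corrected inhibition of lipid staining of at least 50% with the nuclear-stain viability signal not falling by more than 50%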;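 further: 0% = DMSO wells and 100% = triacsin C control wells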
beta cell repl = induces beta-cell replication in MIN6 cells; AID 2380; MIN6 cells proliferation, ATPlite luminescence, 48 h; cells starved in 0.2% serum; 100% = growth in 10% serum; proliferation, % at 10 µM; hit rate 0.29% among 330,000;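 active means compounds whose signal lies at least 3.5 SD above the mean of all wells on their plate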;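 further: 0% = DMSO-treated cells in low-serum medium and 100% = 10% serum control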
aDG glyco up = alpha-DG glycosylation activation. Pro5-aDG cells, alpha-DG glycosylation AlphaScreen (IIH6); 0% Pro5, 100% B10-LARGE cell signal. activation, % at 10 µM. hit rate 0.22% among 360,000. AID 624168;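 active means activation of at least 8% versus controls, or a plate z-score of at least 8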;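 further: Pro5 are CHO cells carrying HIG-tagged alpha-DG that lacks glycosylation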
Calpain2 inh = inhibitors of pig calpain II; AID 1236; hit rate 0.37% among 220,000; purified calpain II, fluorogenic peptide substrate, 30 min; inhibition, % at 16 µM;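 active means inhibition above about 50%, limit read from the data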
FAS-TE inh conf = confirmation of human fatty acid synthase thioesterase inhibitors; shares compounds with FAS-TE inh; recombinant FAS-TE, OMFH fluorogenic substrate, fluorescence; inhibition, % at 15 µM; hit rate 45% among 2,300;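 active means compounds inhibiting the enzyme by at least 50% at 15 µM in any one of the replicates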;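 further: 0% = enzyme with DMSO only and 100% = wells lacking enzyme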
* marks the source's active call; other numbers are inactive results.

For CN(CC(=O)NC1CC1)S(=O)(=O)c1cc(Cl)ccc1Cl the results were H9c2 protect 9, FAS-TE inh -5, TAG inh 6, beta cell repl -6 and aDG glyco up 0.
`CCSc1nc2ccccc2n1Cc1ccccc1F` gave H9c2 protect -3, FAS-TE inh 6, TAG inh -8, beta cell repl 5, aDG glyco up 0 and Calpain2 inh -5.
For Cc1nc(N2CCN(c3ccccn3)CC2)c2c(C)c(C(=O)Nc3c(C)cc(Br)cc3C)sc2n1 the results were H9c2 protect 0, FAS-TE inh 73*, beta cell repl -4, aDG glyco up 0 and FAS-TE inh conf 15.
Screening CCCC1NC(=O)c2cc3ccccc3cc2-n2c1nc1cc(Cl)ccc1c2=O (centres undefined) returned H9c2 protect -18, FAS-TE inh 73*, TAG inh -7, aDG glyco up 0 and FAS-TE inh conf 35.
CCN(CC)C(=O)C1CCCN(c2ccc([N+](=O)[O-])cc2/C=N/NC(=O)c2cccc(O)c2)C1 (centres undefined) was read as H9c2 protect 24, FAS-TE inh 66*, TAG inh 0, beta cell repl -2, aDG glyco up 0, Calpain2 inh -42 and FAS-TE inh conf 68*.
Cc1ccc(NS(=O)(=O)c2cc(NC(=O)C(C)Oc3ccccc3)ccc2C)c(C)c1 (centres undefined) was read as H9c2 protect -6, FAS-TE inh 26, beta cell repl -2, aDG glyco up 1 and Calpain2 inh 24.
Screening O=C(N/N=C/c1cccc(O)c1)c1ccc(COc2cccc3cccnc23)cc1 returned H9c2 protect -1, FAS-TE inh -5, TAG inh -7, beta cell repl 0, aDG glyco up 0 and Calpain2 inh -15.
For C/C(=N\Nc1ccc(C(=O)O)cc1)c1ccc2c(c1)Nc1ccccc1S2 the results were H9c2 protect -11, FAS-TE inh 71*, TAG inh 8, beta cell repl -4, aDG glyco up 0, Calpain2 inh 40 and FAS-TE inh conf 61*.
Screening CC(C)OP(=O)(OC(C)C)C(Nc1ccccc1)c1ccc2c(c1)OCO2 (centres undefined) returned H9c2 protect 23, FAS-TE inh -4, beta cell repl 0, aDG glyco up 0 and Calpain2 inh 21.
Screening O=C(COC(=O)c1cc([N+](=O)[O-])ccc1N1CCOCC1)c1ccc(F)cc1 returned H9c2 protect 4, FAS-TE inh 69*, TAG inh -10, beta cell repl 8, aDG glyco up 0 and FAS-TE inh conf 40*.
COc1ccccc1Cn1c(C)nc2ccccc21 was read as H9c2 protect -6, FAS-TE inh -5, TAG inh -2, beta cell repl 0, aDG glyco up 0 and Calpain2 inh -1.
For CCCC(=O)N(C1CC(C)C(C#N)(C#N)C1(C#N)C#N)N(C)C (centres undefined) the results were H9c2 protect -7, FAS-TE inh 62*, TAG inh 68, beta cell repl -4, aDG glyco up 0, Calpain2 inh 12 and FAS-TE inh conf 68*.
`CCC(=O)N1CCCC1(C)C(=O)Nc1ccc2scnc2c1` (centres undefined) gave H9c2 protect 4, FAS-TE inh -8, TAG inh 0 and aDG glyco up 0.
Cc1cc(C)n2nc(CC(=O)NNC(=O)COc3ccccc3)nc2n1 was read as H9c2 protect -1, FAS-TE inh -5, beta cell repl -4 and aDG glyco up 0.
CCCCCc1nc2sc3c(c2c(=O)n1NC(=O)c1ccc([N+](=O)[O-])cc1)CC(C)(C)OC3 was read as H9c2 protect -29, FAS-TE inh 78*, TAG inh 5, beta cell repl -6, aDG glyco up 0, Calpain2 inh -76 and FAS-TE inh conf 63*.
Screening Oc1c(Br)cc(Br)cc1/C=N/n1c(-c2ccccc2)n[nH]c1=S returned H9c2 protect 32, FAS-TE inh 16, TAG inh -10, beta cell repl -4 and aDG glyco up 0.
For CC(=O)N1C[C@H]2CON(C)[C@H]2C[C@H]1c1ccc(-c2ccccc2)cc1 the results were H9c2 protect -3, FAS-TE inh -7, TAG inh -7 and aDG glyco up 0.
`O=C(NCCCN1CCCC1)c1ccc(CS(=O)(=O)c2c(Cl)cccc2Cl)o1` gave H9c2 protect -3, FAS-TE inh -4, beta cell repl -3 and aDG glyco up 0.
For COc1ccc([C@@H]2[C@@H]3C(=O)N(C(C)(C)C)C(=O)[C@@H]3[C@]3(CC(C)C)C(=O)N(c4ccccc4)C(=O)N23)cc1 the results were H9c2 protect 4, FAS-TE inh 12, TAG inh -5, beta cell repl -2 and aDG glyco up 0.
For CN1CCc2cc(Cl)c(O)cc2[C@@H](c2ccccc2)C1 the results were H9c2 protect 24, FAS-TE inh 0, TAG inh 4, beta cell repl 6, aDG glyco up 0 and Calpain2 inh 33.
For O=C(NCc1ccco1)C(c1ccncc1)N(C(=O)Cc1cccs1)c1ccccc1 (centres undefined) the results were H9c2 protect 4, FAS-TE inh -4, TAG inh -1, beta cell repl 6, aDG glyco up 0 and Calpain2 inh 18.
Screening CC(C)(C)OC(=O)NCc1ccc(CNC(=O)c2[nH]cnc2C(=O)NCC(=O)OCc2ccccc2)cc1 returned H9c2 protect 39, FAS-TE inh 66*, TAG inh -20, beta cell repl -2, aDG glyco up 0 and FAS-TE inh conf 76*.
Screening O=C(NCc1ccco1)C1CCCN(c2nnc(-n3cccc3)s2)C1 (centres undefined) returned H9c2 protect 4, FAS-TE inh -3, beta cell repl -2 and aDG glyco up 0.
Screening O=C(COc1ccc2c(-c3ccccc3)cc(=O)oc2c1)N[C@@H](Cc1c[nH]c2ccc(O)cc12)C(=O)O returned H9c2 protect 4, FAS-TE inh 74*, beta cell repl -4, aDG glyco up 0 and FAS-TE inh conf 70*.
Screening COc1ccc([C@@H]2[C@@H]3C(=O)N(C(C)(C)C)C(=O)[C@@H]3[C@]3(CC(C)C)C(=O)N(c4ccc(C(F)(F)F)cc4)C(=O)N23)cc1 returned H9c2 protect -5, FAS-TE inh 67*, TAG inh 44, beta cell repl -6, aDG glyco up 1 and FAS-TE inh conf 37.
COc1ccc2cc3cc(C(=O)N4CC(C)CC(C)C4)oc3nc2c1 (centres undefined) was read as H9c2 protect 12, FAS-TE inh 69*, beta cell repl 0, aDG glyco up 0 and FAS-TE inh conf 75*.
COc1cc(CN(C)c2ccc(S(=O)(=O)N3CCCC3)cn2)ccc1OC(F)F was read as H9c2 protect -10, FAS-TE inh 68*, TAG inh -51, beta cell repl 3, aDG glyco up 0 and FAS-TE inh conf 22.
For O=C1C(Cl)=C(N2CCC(C(=O)O)CC2)C(=O)c2ccccc21 the results were H9c2 protect -10, FAS-TE inh 20, TAG inh 6, beta cell repl -4, aDG glyco up 1 and Calpain2 inh 12.
CN(c1ccccc1)S(=O)(=O)c1cccc(NC(=O)c2nn(C)c(=O)c3ccccc23)c1 was read as H9c2 protect 10, FAS-TE inh 29, TAG inh 1, beta cell repl -5 and aDG glyco up 0.
